Assay results: PubChem BioAssay (NCI)
The panel holds about 83,000 compounds, 20% with a hit somewhere; the sample as a whole holds those more often.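 Plates (96-well) were seeded with cells, treated with compound at one concentration, and incubated for 48 hours before percent growth was determined.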 The source made the active and inactive calls. The calls were made as follows: active = growth percent below 10; inactive = the rest.

Columns and labels:
Experiment in all cases: NCI-60 one-dose screen, 48 h (100 = growth as untreated, 0 = no growth, -100 = all killed)
Details in all cases: 10 µM unless noted
[1] = test system: NCI-H23 lung
[2] = test system: NCI-H226 lung
[3] = test system: NCI-H322M lung
[4] = test system: HOP-62 NSCLC
[5] = test system: NCI-H460 lung
[6] = test system: HOP-92 NSCLC
[7] = test system: NCI-H522 lung
[8] = test system: A549/ATCC NSCLC
[9] = test system: 786-0 renal
[10] = test system: COLO 205 colon

Measured: growth

COc1ccc(N=Nc2c(N)nn3c(N)c(C#N)c(-c4ccccc4)nc23)cc1
inactive: [1] 32.3% | [3] 45.7% | [5] 16.1% | [8] 53.1% | [9] 13.8% | [10] 80.8%
active: [2] 0.868% | [4] -1.62% | [6] -9.66% | [7] -4.5%

CN(C)C(=O)c1cc(-c2ccc3ncnc(N4CCc5cc(F)c(Cl)cc54)c3c2)cnc1N
active: [1] -18.1% | [2] -25.4% | [3] -64.2% | [4] -32.6% | [5] 3.44% | [6] -45.7% | [7] -13.4% | [8] -66.9% | [9] -82.2% | [10] -76.5%

COc1ccc2[nH]c(=O)c(CSc3ccccc3Nc3nccc(-c4ccc(Cl)cc4)n3)cc2c1
inactive: [1] 43.2% | [2] 45.7% | [3] 69.5% | [4] 69.2% | [5] 33.3% | [6] 36.6% | [8] 52.5% | [9] 43.4% | [10] 61.8%
active: [7] 4.52%

Cc1cc(C(NC(=O)C2CC3(CC(Nc4cccc5c4C(=O)N(C4CCC(=O)NC4=O)C5=O)C3)C2)c2ccc3c(c2)OC(F)(F)O3)c(O)c2ncccc12 (stereo not given)
active: [1] 6.24% | [2] -2.38% | [4] -10.9% | [5] 1.76% | [6] -1.71% | [7] 2.63% | [8] 9.67% | [9] -12.8%
inactive: [3] 27.5% | [10] 13.2%

COc1cccc(C(N)=Nc2ccc(OCCCCCCCCn3cncn3)cc2)c1
inactive: [3] 58.1% | [4] 16.2% | [6] 73.7% | [8] 24.6% | [9] 28.4%
active: [1] 9.5%

CCOC(=O)/C(F)=C/C1CC1C(c1ccccc1)c1ccccc1 (stereo not given)
inactive: [1] 73.8% | [2] 91.8% | [3] 80.6% | [4] 125% | [5] 38.7% | [6] 84.1% | [7] 94.8% | [8] 91.7% | [9] 93% | [10] 117%

O=C1CCC(N2C(=O)c3cccc(NCCCCCC(=O)N4CCN(c5ccc6nc7c(nc6c5C(F)(F)F)C(=O)c5ncccc5C7=O)CC4)c3C2=O)C(=O)N1 (stereo not given)
active: [1] -49% | [2] -51.3% | [3] -73.8% | [4] -74.2% | [5] -48.3% | [6] -40.2% | [7] -62% | [8] -64.3% | [9] -56.5% | [10] -75.9%

Nc1nn2c(-c3cc4ccccc4oc3=O)ccnc2c1N=Nc1ccccc1
inactive: [1] 12.5% | [2] 35.1% | [3] 65.4% | [4] 22.3% | [5] 44.4% | [6] 30.2% | [7] 25.3% | [8] 100% | [9] 41.4% | [10] 114%

Clc1ccc(-c2nc3ccc(-c4nnc(SCc5ccccc5)o4)cc3[nH]2)cc1
active: [4] 9.18%
inactive: [1] 18.3% | [2] 40.3% | [3] 27.6% | [5] 41.4% | [6] 48% | [7] 10.3% | [8] 34.9% | [9] 24.6% | [10] 55.3%

COc1ccc2c(c1)C(=O)N(C)C2C1c2c(cc3c(c2OC)OCO3)CCN1C (stereo not given)
inactive: [1] 64.9% | [2] 65.1% | [3] 75.9% | [4] 54.5% | [5] 20.7% | [6] 78.7% | [7] 36% | [8] 57.9% | [9] 65.9% | [10] 33.1%

COc1ccc(-c2nnc3c(/C=C/c4ccc(Br)cc4)nc4ccccc4n23)cc1
active: [7] -79.9% | [9] -41.8% | [10] -53%
inactive: [1] 29.9% | [2] 96.7% | [3] 96.5% | [4] 104% | [5] 67.6% | [6] 35.6% | [8] 75.8%

CC(C)C[C@H](NC(=O)[C@@H]1CCCCCCCCCCC(=O)N[C@@H](CC(=O)N2CCC[C@@H]2C2CCCC2)C(=O)N1)B(O)O
active: [1] -83.3% | [2] -33.3% | [3] -59.8% | [4] -14.7% | [5] 0.61% | [6] -63.2% | [7] -49.1% | [8] 1.48% | [9] -43.8% | [10] -64.6%

Cc1ccc(C(C(=O)NC2CCCCC2)N(Cc2ccccc2Cl)C(=O)c2ccc(CN3CCOCC3)o2)o1 (stereo not given)
inactive: [2] 101% | [3] 105% | [4] 107% | [5] 99.9% | [6] 91.3% | [7] 78.7% | [8] 98.5% | [9] 82.8%

COc1c(B(O)O)cc(F)cc1-c1nc2ccc3[nH]ncc3c2c2c1COCC2
inactive: [1] 78.3% | [2] 50.8% | [3] 78.4% | [4] 49.5% | [5] 64.9% | [6] 18.1% | [7] 14.5% | [8] 92.5% | [9] 46.1% | [10] 38.1%

COc1ccc(-c2cc(-c3cc(OC)c(OC)c(OC)c3)[nH]c(=O)c2C#N)cc1
active: [3] 5.73% | [6] -33.5% | [9] -65.4%
inactive: [1] 86% | [2] 23.4% | [4] 12.9% | [5] 52.4% | [7] 50.6% | [8] 59.3% | [10] 130%

CS(=O)(=O)Nc1cccc(-n2cnc3cc(-c4ccc(O)cc4)ccc32)c1
inactive: [1] 35.3% | [2] 33% | [3] 53.1% | [4] 32.1% | [5] 20.3% | [6] 96.8% | [7] 25% | [8] 53.7% | [9] 44.7% | [10] 31.5%

Cc1ccc(Cl)cc1NC(=O)N/C(N)=N/c1nc2ccccc2s1
active: [1] -9.8% | [2] 0.832% | [4] -11.7% | [5] -8.76% | [6] -23% | [7] -61.9% | [8] -36.9% | [9] -2.48% | [10] -91.1%
inactive: [3] 18.6%

Cc1ccc(O)cc1Nc1nc(SCCN2CCOCC2)nc2c1cnn2CC(Cl)c1ccc(Br)cc1 (stereo not given)
active: [5] 9.59% | [6] -19.8% | [8] -9.82%
inactive: [1] 13.7% | [2] 27.5% | [3] 73.5% | [4] 23% | [7] 15.8% | [9] 11.1% | [10] 85.9%

Cc1ccc(NC(=O)N/N=C/c2c[nH]c3ccccc23)c(C)c1
inactive: [1] 12.6% | [2] 12.6% | [3] 42% | [4] 34.4% | [6] 16.3% | [8] 14.9%
active: [5] 5.78% | [7] -36.8% | [9] -18.4% | [10] -51.5%

CC1=C(C(=O)OC(C)C)C(c2ccc(O)cc2)NC(=O)N1 (stereo not given)
inactive: [2] 105% | [3] 106% | [4] 99.4% | [5] 117% | [6] 105% | [7] 81.3% | [8] 101% | [9] 99.5% | [10] 114%

O=C(N/N=C/c1ccc(-c2cccc([N+](=O)[O-])c2)s1)c1[nH]c2ccc(Br)cc2c1-c1ccccc1
inactive: [2] 94.8% | [3] 99.2% | [4] 64.4% | [5] 84.6% | [6] 94.4% | [7] 66.5% | [8] 91.4% | [9] 92.6% | [10] 97.7%

O=CNc1cccc(-n2cnc3cc(-c4ccc(O)cc4)ccc32)c1
active: [2] -0.208% | [7] -6.53%
inactive: [3] 68.1% | [4] 42.6% | [5] 16.7% | [6] 71.7% | [8] 42.9% | [9] 39.1% | [10] 39%

CCCCCCCCc1ccc(C(=O)Nc2ccc(C)c(OP(=O)(O)O)c2)cc1
inactive: [2] 102% | [3] 111% | [4] 104% | [5] 110% | [6] 42% | [7] 82.1% | [8] 105% | [9] 83.6% | [10] 126%

O=C(COc1ccc(/C=C2/C(=O)Nc3ccc(Cl)cc32)cc1)Nc1ccc(Br)cc1
active: [2] -48.5% | [3] 0.856% | [4] -72.6% | [5] -31.6% | [6] -48.4% | [7] -35% | [8] -66.2% | [9] -78.9% | [10] 2.47%

O=C(Cn1c(-c2ccccc2)nc2ccccc21)N=Nc1c(O)[nH]c2ccc(Cl)cc12
active: [2] -62.1% | [3] 5% | [4] -58.6% | [5] 3.44% | [6] -41.7% | [8] 6.42% | [9] -18.5% | [10] -40.3%
inactive: [7] 40.5%

O=C1/C(=C/C=C/c2ccco2)SC(=S)N1CC(=S)C1C=CS(=O)(=O)C1 (stereo not given)
inactive: [2] 89.1% | [3] 38.8% | [4] 130% | [5] 29.2% | [6] 121% | [7] 32.5% | [8] 47.7% | [9] 91.2% | [10] 76%

O=C(CSc1nnc(-c2ccc(-c3nc4ccccc4[nH]3)cc2)o1)Nc1ccc(Cl)cc1
active: [4] 0.484% | [5] -65.4% | [6] -5.87% | [7] 0.5% | [8] 1.88% | [9] -37.8%
inactive: [2] 40.3% | [3] 61.5% | [10] 61.7%

Cn1cc(-c2cc(N)n3nc(-c4c[nH]c5ccccc45)cc3n2)c2cc(Cl)ccc21
active: [3] -35.3% | [4] -73.7% | [5] -59.5% | [6] -68.5% | [7] -71.9% | [8] -37.8% | [9] -67.8% | [10] -90.8%
inactive: [2] 16.6%
